# Screens: PubChem, National Center for Advancing Translational Sciences (NCATS)
# Shown are actives, neighbours in structure and some others; about 7.9% of the full set was active somewhere.
# FMDV inh – foot and mouth disease virus antiviral activity; FMDV antiviral cell-based qHTS; Potency, µM (titrated, usually from 57.9 µM), for inactives: at the top dose activity change, negative = inhibition, usual class: inhibitors; 410,000 compounds, 1.2% hits; calls by dose curve; tested in HEK293T cells; also: read-out not given here; potency is read from the fitted curve at half-maximal effect; nearly all actives have a fitted effect of over 45% in size
# HCV inh – blocks hepatitis C virus | Huh7.5.1 HCVcc-Cre infection, luciferase reporter, 44 h | Potency, µM (highest dose often 41.8 µM), without a hit: top-dose activity change, negative = inhibition, most hits filed as inhibitors | 340,000 compounds, 3.4% hits | AID 651820; active = well fitted inhibition curve with a large enough effect; inconclusive = small, poorly fitted or top-dose-only effect, or another doubt; inactive = no such curve, though single readings can be large or run the other way; also: potency is read from the fitted curve at half-maximal effect
#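 Luciferase read-out (15 sec integration) after a 15 min room-temperature substrate step quantifies HCVcc-Cre infection. Cells, 1,000 per well, had compound added 4 h post-plating, then virus at ~0.5 moi, and were cultured 44 h.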
# HCMV inh – inhibitors of human cytomegalovirus; HFF cells, HCMV-luciferase reporter, 72 h; stronger effect = lower value; activity change, negative = inhibition, % at 57.5 µM; 410,000 compounds, 4.5% hits; in the data active = activity change below about -60%; inconclusive = no clear call, values can overlap the other calls; inactive = above about -39%
#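 Screen run at 2 compound doses on HFFs infected with reporter HCMV, MOI 1 PFU/cell. Luciferase activity from cell lysates at 72 h post infection gave inhibition relative to buffer-only and Salinomycin wells.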
# MARV entry inh – Marburg virus entry inhibition. Marburg virus pseudotyped entry inhibition, cell reporter. 300,000 compounds, 1.8% hits. Potency, µM (top dose mostly 37.8 µM), for inactives: top-dose activity change, negative = inhibition, hits mostly inhibitors; calls by dose curve; tested in HEK293 cells; also: potency is read from the fitted curve at half-maximal effect
# Lassa entry inh – inhibitors of Lassa virus binding or cell entry. Lassa virus pseudotype entry inhibition, cell reporter. Potency, µM (top dose mostly 37.9 µM), for inactives: at the top dose activity change, negative = inhibition, usual class: inhibitors. 300,000 compounds, 1.2% hits. AID 540256; calls by dose curve; tested in HEK293 cells; also: potency is read from the fitted curve at half-maximal effect; nearly all actives have a fitted effect of over 50% in size
# * marks the source's active call; other numbers are inactive results; ? = inconclusive; . = no result shown; [ ] = another dose, or the depositor's remark. % is scaled to controls: 0 for no effect and ±100 for the full control effect.
SMILES,FMDV inh,HCV inh,HCMV inh,MARV entry inh,Lassa entry inh
O=C(Oc1ccccc1N1C(=O)C2CCCCC2C1=O)c1ccc(Cl)cc1 (stereo not given),7%,8%,-108*,-20%,22%
CCCNC(=O)Cn1c(=O)/c(=C/c2ccc(-c3ccc([N+](=O)[O-])cc3)o2)s/c1=C\C(=O)C(C)(C)C,-1%,?,-96*,?,2%[46.1 µM]
O=C(CN1CCN(c2ccc(O)cc2)CC1)Nc1cc(S(=O)(=O)N2CCCCC2)ccc1Cl,0%,10µM*,-74*,-26%[46.1 µM],-26%
CCOC(=S)SCC(=O)Nc1nccs1,22µM*,0%,3,?,-12%
CCC(=O)Nc1cc(-c2nc3ccccc3s2)c(Cl)cc1Cl,2%,.,-101*,-2%[46.1 µM],-3%[46.1 µM]
O=C(Nc1ccc(Cl)cc1)c1cc(S(=O)(=O)NC2CCCCCC2)ccc1F,1%,.,-67*,.,?
CCCC1=Nc2cc(C(=O)NC3CCCCC3)ccc2Sc2ccc(C)cc21,-3%,.,-91*,.,?
CC(NC(=O)Nc1ccc([N+](=O)[O-])cc1)C(c1ccccc1)N1CCOCC1 (stereo not given),-10%,-5%,4,?,6%
Cc1ccc(-n2nc3c(N4CCC(C(=O)N5CCCCC5)CC4)nnc(C)c3c2C)cc1,-20%,.,-39,.,?
C/C(=N\N=C1\NC(=O)CC(C(=O)O)S1)c1ccc(F)cc1 (stereo not given),-17%,0%,-31,-10%,1%
CNCCCCOc1ccccc1-c1ccccc1,-14%,13µM*,?,7.1µM*,?
Cc1cccc(NC(=O)c2ccccc2C(=O)Nc2cccc(C)c2)c1,24%,15%,-38,?,0%
CC(C)(C)c1ccc(-c2nc(SCCCOc3ccccc3)n3[nH]c(=O)cc3n2)cc1,-16%,.,?,.,18%[46.1 µM]
CCC1CCCCN1CCCNC(=O)c1cn(CC)c2ccc(S(=O)(=O)N3CCc4ccccc4C3)cc2c1=O (stereo not given),0%,13µM*,-40,?,?
CCCC(NC(=S)NCC1CCCO1)C12CC3CC(CC(C3)C1)C2 (stereo not given),-9%,11µM*,-93*,.,.
Cc1nc2c(ccc3c2ccc2nc(C)sc23)s1,26%,13%,86,?,9%
CC(=O)Nc1ccc(-c2ccnc3c2CC(C)(C(=O)Nc2ccc(Cl)cc2)O3)cc1 (stereo not given),-28%,.,-20,.,.
O=C(NC1CC(=O)N(c2ccc(F)cc2)C1)c1cc2ccccc2o1 (stereo not given),-7%,.,4,.,-18%[46.1 µM]
COc1cc(C(O)c2nc(C(=O)NCCN(C)C)cs2)cc(OC)c1OC (stereo not given),.,.,2,.,.
COc1cc(=O)n2c(c1C(=O)N(C)Cc1nonc1C)CCN(Cc1cccc(Cl)c1)CC2,-10%,.,.,.,.
O=C(COc1cc(F)ccc1[N+](=O)[O-])Nc1cccc(S(=O)(=O)NC2=NCCC2)c1,62%,-3%,?,.,.
O=[N+]([O-])c1ccc2[nH]c(O)c(N=NC3CCS(=O)(=O)C3)c2c1 (stereo not given),3%,-15%,12,16%[46.1 µM],-20%
CC(C)CN(CC(C)C)CC(O)COc1ccccc1Br (stereo not given),?,11%,-76*,?,?
Cc1ccc(N=N/C(=C\O)C(=O)c2ccncc2)cc1,?,?,9,?,?
CCCCOc1ccc(N2C(=O)C(C)CNC2=S)cc1 (stereo not given),3%,24%,-99*,-2%,0%[46.1 µM]
SMILES,FMDV inh,HCV inh,HCMV inh,MARV entry inh,Lassa entry inh
COc1cc(OC)cc(C(=O)NCCSC2CCCCC2)c1,4%,3.2µM*,10,9%,22%[46.1 µM]
Cc1ccc2cccc(NS(=O)(=O)c3ccccc3)c2n1,?,-5%,-80*,1.4µM*,?
Cc1cccc(C(=O)NCC(=O)OCc2cc(=O)n3ccsc3n2)c1,-12%,12%,-20,25%,3%
COc1ccc(CCNC(=O)CCc2cn(Cc3ccccc3Cl)c3ccccc23)c(OC)c1,-3%,.,-30,.,?
CCOC(=O)c1ccc(NS(=O)(=O)c2c(N)n(C)c(=O)n(C)c2=O)cc1,0%,10µM*,?,.,.
O=C(Nc1ccc(F)cc1F)c1ccc2c(c1)OCCO2,3%,10%,-4,2.8µM*,?
O=S(=O)(NCc1cn2ccsc2n1)c1ccc(Oc2ccccc2)cc1,?,7.9µM*,?,?,-29%
CCOc1ccc(C(=O)Nc2cccc(OCc3cc(=O)n4cc(C)sc4n3)c2)cc1,0%,.,10,6%[46.1 µM],22%[46.1 µM]
COc1ccc(Cl)cc1C(=O)C1CCCN(Cc2cnc(C)s2)C1 (stereo not given),-14%,-14%,-21,3%[46.1 µM],11µM*
